# Experimental data taken from the supplement of paper PMC6609913.
# Structures can show the parent of a compound that is named as a salt. ± gives the standard deviation of the averaged measurements. The full ranking holds about 1,300 compounds; the median of “normalised cell viability” is about 1, and the lowest 2% start at about 0.15. The sample as a whole holds a higher share of the lowest values than the screen did.
# System: V-C8 + BRCA2 (BRCA2-proficient hamster cells)
# Test: normalised cell viability (fraction of plate median); higher = more viable cells (less toxic)
# Settings: 5 µM
# Procedure, shortened: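 Hamster V-C8 cells lacking BRCA2 and V-C8 cells with BRCA2 restored were seeded in 96-well plates. Library drugs (10 mM DMSO stocks) were added 24 h later at 5 μM in 100 μl medium, next to DMSO control wells, for 3 days (screen 1) or 6 days (screen 2). Cell viability was read by resazurin assay, median-plate normalised (modified robust per cent of sample), and triplicate wells were averaged.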
SMILES,normalised cell viability (treatment time: 3 days),normalised cell viability (treatment time: 6 days)
C[C@@H]1CC[C@H]2[C@@H](C)C(=O)O[C@@H]3O[C@@]4(C)CC[C@@H]1[C@]32OO4 [Artemisinin],0.794 ± 0.024,0.87 ± 0.095
CN1[C@@H]2CC[C@H]1C[C@@H](OC1c3ccccc3CCc3ccccc31)C2 [Deptropine citrate],0.931 ± 0.016,0.869 ± 0.065
"CN1CCC2(C)c3cc(O)ccc3N(C)C12 (single isomer, unassigned; (-)) [(-)-Eseroline fumarate salt]",0.694 ± 0.028,0.769 ± 0.015
"NCC(CC(=O)O)c1ccc(Cl)cc1 (racemic) [Baclofen (R,S)]",0.897 ± 0.079,0.956 ± 0.083
CC(=O)NC1CCSC1=O (racemic) [N-Acetyl-DL-homocysteine Thiolactone],1.05 ± 0.096,1.06 ± 0.11
COc1ccc(CCN2CCC(Nc3nc4ccccc4n3Cc3ccc(F)cc3)CC2)cc1 [Astemizole],0.118 ± 0.0065,0.102 ± 0.0063
"CC[C@@]1(O)C(=O)OCc2c1cc1n(c2=O)Cc2cc3ccccc3nc2-1 [Camptothecine (S,+)]",0.142 ± 0.014,0.124 ± 0.012
C=C1CC[C@@]2(O)[C@H]3Cc4ccc(O)c5c4[C@@]2(CCN3CC2CC2)[C@H]1O5 [Nalmefene hydrochloride],1 ± 0.043,1.07 ± 0.15
NCCC(O)C(=O)NC1CC(N)C(OC2OC(CN)C(O)[C@H](O)[C@@H]2N)[C@H](OC2O[C@H](CO)[C@@H](O)[C@@H]2O)[C@@H]1O (some centres undefined) [Butirosin disulfate salt],0.979 ± 0.026,0.868 ± 0.3
CCC(C)C1O[C@]2(C=C[C@@H]1C)C[C@@H]1CC(C/C=C(\C)[C@@H](OC3C[C@H](OC)[C@@H](OC4C[C@H](OC)[C@@H](O)[C@H](C)O4)[C@H](C)O3)[C@@H](C)/C=C/C=C3\COC4[C@H](O)C(C)=CC(C(=O)O1)[C@]34O)O2 (some centres undefined) [Avermectin B1a],0.303 ± 0.021,0.193 ± 0.025
OC(c1ccccc1)(c1ccccc1)C1CCNCC1 [Azacyclonol],0.985 ± 0.041,1.03 ± 0.042
CN1[C@@H]2CC[C@H]1C[C@@H](OC(=O)C(CO)c1ccccc1)C2 (some centres undefined) [Atropine sulfate monohydrate],0.925 ± 0.033,0.988 ± 0.053
